An excerpt weighted towards active compounds, which were near 2.5% of everything screened.
Cruzain Triton: inhibitors of Trypanosoma cruzi cruzain with detergent; purified cruzain, Z-FR-AMC fluorescence, 0.01% Triton; Potency, µM, hits mostly inhibitors; hit rate 0.43% among 200,000; AID 1478; also: nearly all actives have a fitted effect of over 40% in size
Target sequence (P25779 123-467 limits assumed): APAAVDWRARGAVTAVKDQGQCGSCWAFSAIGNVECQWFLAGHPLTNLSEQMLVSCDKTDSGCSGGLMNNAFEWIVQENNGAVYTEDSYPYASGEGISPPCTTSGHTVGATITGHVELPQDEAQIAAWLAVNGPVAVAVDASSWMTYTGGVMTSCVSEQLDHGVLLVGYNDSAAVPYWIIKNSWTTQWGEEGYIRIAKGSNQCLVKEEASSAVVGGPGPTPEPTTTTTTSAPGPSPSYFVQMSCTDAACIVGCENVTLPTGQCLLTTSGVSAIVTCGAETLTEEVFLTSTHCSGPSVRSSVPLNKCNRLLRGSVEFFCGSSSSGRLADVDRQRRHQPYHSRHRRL
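In this qHTS format, compounds are incubated with 1.5 nM cruzain for 15 min at room temperature before 2 uM Z-FR-AMC is added. Release of AMC is followed at 360/450 nm, and progress is taken as the 60 s fluorescence difference.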
Cruzain inh noDet: blocks cruzain activity in detergent-free assay; hit rate 2.3% among 200,000; P25779; AID 1476; Potency, µM, usual class: inhibitors; purified cruzain, Z-FR-AMC fluorescence, no detergent; also: nearly all actives have a fitted effect of over 40% in size
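Detergent-free condition (0.00005% Triton X-100) in acetate buffer pH 5.5 with DTT. 1.5 nM enzyme and compound were pre-mixed 15 min, then 2 uM Z-FR-AMC substrate added; reaction progress from fluorescence change between first and third reads (60 s).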
A number is an active result; – = inactive; ? = inconclusive. Calls follow the shape of the dose curve; as a rule, active = well fitted curve in the direction sought with a large enough effect; inconclusive = small, poorly fitted or top-dose-only effect, or another doubt; inactive = no such curve, though single readings can be large; an effect the other way counts as inactive or inconclusive.

SMILES	Cruzain Triton	Cruzain inh noDet
COc1cc(C2C(=O)N(C3CCCCCC3)CC(=O)N2Cc2ccccc2)ccc1OC(C)C (stereo unspecified)	–	–
O=C(NC1=NCCS1)c1csc2ccccc12	–	15.8µM
COc1cccc(NC(=O)/C(C#N)=C/c2c(C)n(Cc3ccc(Cl)cc3)c3ccccc23)c1	–	6.3µM
COc1cc(-c2nnc(SCCOc3ccc(Cl)cc3)o2)cc(OC)c1OC	–	?
CCOC(=O)Nc1ccc2c(CN3CCN(S(=O)(=O)c4ccccc4)CC3)cc(=O)oc2c1	–	12.6µM
COc1ccc(N2C(=O)CC(S/C(N)=N/N=C(\C)c3cccs3)C2=O)cc1 (stereo unspecified)	–	–
Cc1nnc(N/N=C/c2ccc(O)c([N+](=O)[O-])c2)[nH]c1=O	–	–
Cc1ccc(-n2ccn(CC(=O)c3ccc(F)cc3)c(=O)c2=O)cc1C	–	–
CCN(C(=O)Cn1nc(Cc2ccncc2)c2ccccc2c1=O)c1cccc(Cl)c1	–	–
COc1cccc(CNc2ncnc3c2nnn3C)c1	–	–
COc1ccc(-c2cc(-c3ccccc3)nc(SCC(=O)Nc3nccs3)c2C#N)cc1	–	7.9µM
CCOc1ccc(Br)cc1S(=O)(=O)Nc1ccc(C(=O)OCC(=O)N(C)c2ccccc2)cc1	–	–
COc1ccc(NC(=O)c2cc(-c3ccc(F)cc3)no2)cc1OC	–	–
O=C(CCN1C(=O)/C(=C/C=C/c2ccccc2)SC1=S)Nc1nc2ccccc2s1	–	7.94µM
COc1ccc(C(=O)C2CN(c3ccccc3)CC2c2ccc(Cl)cc2)cc1 (stereo unspecified)	–	16µM
COc1ccc(-n2c(SCc3ccccc3F)nc3c([nH]c4ccccc43)c2=O)cc1	–	–
CCC(CC)c1nnc(NC(=O)c2ccc(S(=O)(=O)N3CCc4ccccc4C3)cc2)s1	–	?
Cc1ccc(-c2nnc(SCC(=O)Nc3ccc4c(c3)oc3ccccc34)n2C)c(Cl)c1	–	?
CCc1c(C)nc(SCc2nc(-c3ccccc3C)no2)[nH]c1=O	–	–
O=C(O)c1c(-c2c3ccc(=O)cc-3oc3cc(O)ccc23)cc2ccccc2c1-c1ccccc1	–	–
COc1cc(CNCCSc2nnnn2C)ccc1OCc1ccccc1C	–	–
Cc1ccc(NC(=O)c2cncc(Br)c2)c([N+](=O)[O-])c1	–	–
COc1ccc(NC(=O)c2c(F)cccc2F)cc1S(=O)(=O)Nc1ccc(Br)cc1	–	16µM
Cc1cc(/C=C2/NC(=O)N(Cc3ccccc3F)C2=O)c(C)n1C(C)C	–	25µM
Cc1ccc(NC(=O)Nc2cn(CC(C)C)c(=O)c3ccccc23)cc1N(C)C	–	–
SMILES	Cruzain Triton	Cruzain inh noDet
COc1ccc(-c2csc(N3C(=O)C4C5c6ccccc6C(c6ccccc65)[C@@H]4C3=O)n2)cc1 (stereo partly specified)	–	10µM
CCOCCCn1c(=N)c(S(=O)(=O)c2ccc(C)cc2)cc2c(=O)n3ccccc3nc21	–	–
C=CCn1c(SCC(=O)Nc2sc3c(c2C#N)CCC3)nnc1C1COc2ccccc2O1 (stereo unspecified)	–	32µM
N#Cc1cc(-c2ccccc2)nnc1Sc1ccccc1	–	25.1µM
Cc1onc(-c2c(Cl)cccc2Cl)c1C(=O)NC(=S)Nc1sc2c(c1C(N)=O)CCC(C)C2 (stereo unspecified)	–	3.98µM
Cc1ccc(-c2nnn(CC(=O)N(c3cccc(F)c3)C(C(=O)NC3CCCC3)c3ccco3)n2)o1 (stereo unspecified)	–	6.3µM
CCC(Sc1nc(-c2ccccc2)[nH]c1S(=O)(=O)c1ccc(C)cc1)C(=O)O (stereo unspecified)	–	–
Cc1cc(NC(=O)CSc2nc3ccccc3s2)no1	–	32µM
Cc1cc(=O)oc2c(N)c(O)ccc12	–	–
Cc1cc(NC(=O)c2ccc(F)cc2F)n(-c2nc3ccccc3[nH]2)n1	–	20µM
Nc1c(C(=O)Nc2ccc(C(F)(F)F)cc2)sc2nc(-c3cccs3)ccc12	–	?
CCOC(=O)c1cc2c(=O)n3ccccc3nc2n(CC2CCCO2)c1=NC(C)=O (stereo unspecified)	31.6µM	10µM
COc1ccc(S(=O)(=O)Nc2ccccc2C(=O)Nc2nc(-c3ccc(F)cc3)cs2)cc1OC	–	20µM
Cc1ccc(NC(=O)Cn2ncn3c(cc4ccccc43)c2=O)cc1C	–	–
C[C@]1(c2ccccc2)O[C@@H]2C[C@@H]3[C@@H]4CCC5=CC(=O)C=C[C@@]5(C)[C@]4(F)[C@H](O)C[C@]3(C)[C@@]2(C(=O)CO)O1	–	–
Cc1ccc(C(=O)NCCSc2c(C)[nH]c3ccccc23)cc1[N+](=O)[O-]	–	–
Cc1c(O)nc(SCC(=O)Nc2ccc3c4c(cccc24)CC3)n(-c2ccccc2)c1=O	–	?
CCc1ccccc1NC(=O)C1CCCN(c2ncnc3onc(C)c23)C1 (stereo unspecified)	–	–
CCc1ccc(NC(=O)C(=O)NCC(c2cccnc2)N2CCN(Cc3ccccc3)CC2)cc1 (stereo unspecified)	–	–
CCCc1nc(NC(C)=O)c(C#N)c(-c2ccco2)c1CC	–	–
COc1ccc(CNC(=O)Cn2c(=O)c3cccn3c3ccccc32)cc1	–	31.6µM
CCOc1ccc(Oc2nc(NCC(C)C)nc(NC(C)(C)C)n2)nn1	–	–
CC(C)Oc1ccc(CNC(=O)C(C)n2ccc3cc(S(=O)(=O)N4CCCCCC4)ccc32)cc1 (stereo unspecified)	–	–
